Experimental findings from PubChem BioAssay are described below.

One test has as its target Albumin (Bos taurus) (UniProt P02769). As to the kind of experiment: compounds binding labelled BSA control protein – biochemical, small-molecule microarray, Alexa647 label, 635/667 nm fluorescence, artefact control for SMM control protein annotation, profiling panel (AID 1118).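 Also: score merges 667 nm emission intensity and signal-to-noise per printed compound spot.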 The note with it: BSA-A647 binding, fluorescence 635 nm, higher = more signal.
Test [1] is described as follows: probe aXIP binding to arrayed compounds – biochemical, NeuroSMM set, 635/667 nm fluorescence, primary screen (AID 1119).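 Also: probe is the protein aXip251-270 applied at 1 µg/mL to compound-printed slides; binding of probe to printed compounds measured as 667 nm fluorescence plus signal to noise.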 The note with it: small-molecule microarray, higher = more signal, called active from +8 up or from −8 down.
The nature of test [2]: probe aNOTCH3 binding on compound microarray – biochemical, small-molecule microarray, 635/667 nm fluorescence, primary screen (AID 1120).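 Also: probe is a biotin-tagged antibody raised against NOTCH3 rather than NOTCH3 protein; score merges spot fluorescence near 667 nm with spot signal to noise.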 Conditions: higher = more signal.
Test [3] is described as follows: probe aNOTCH2 binding on compound microarray – biochemical, small-molecule microarray, 635/667 nm fluorescence, primary screen (AID 1121).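 Also: score merges feature fluorescence read at 667 nm with its signal to noise.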 The note with it: higher = more signal.
Test [4] addresses Carbonic anhydrase 2 (Homo sapiens) (UniProt P00918). As to the kind of experiment: compounds binding carbonic anhydrase 2 – biochemical, small-molecule microarray, Alexa647-labelled CAII, profiling panel (AID 1122). Conditions: CAII-A647 binding fluorescence, higher = more signal.
Test [5] is described as follows: COS7 lysate on small-molecule microarray, probe aHis, 635 nm (AID 1123).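 Also: z-score combines 667nm fluorescence intensity with signal-to-noise per printed compound spot.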 The note with it: COS7 cell lysate, fluorescence, higher = more signal.
Test [6] can be described thus: probe aLAP1 signal on lysate-treated microarray – cell lysate, small-molecule microarray, COS7 lysate, primary screen (AID 1124).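 Also: lysate comes from COS7 cells expressing LAP1 and is applied at 0.3 µg/mL; score merges spot fluorescence near 667 nm with signal-to-noise over triplicate slides.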 The note with it: probe aLAP1, fluorescence, higher = more signal.
For another test, the system named is Sam68 (KHDRBS1). As to the kind of experiment: compounds binding KHDRBS1 protein – biochemical, small-molecule microarray, 635 nm fluorescence, primary screen (AID 1125).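 Also: score merges 667 nm channel intensity with signal to noise over triplicate slides.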 Conditions: higher = more signal.
The subject of test [7] is Chordin-like protein 2 (CHRDL2). As to the kind of experiment: compounds binding chordin-like 2 – biochemical, small-molecule microarray, 635 nm fluorescence, primary screen (AID 1126).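 Also: printed compound slides probed with Chrdl2 protein at 4 µg/mL for 1 h at 4 C; score merges 667 nm emission intensity with signal to noise over three replicate slides.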 Conditions: fluorescence 635 nm, higher = more signal.
Test [8] addresses Concanavalin-A (Canavalia ensiformis) (UniProt P02866). As to the kind of experiment: compounds binding concanavalin A lectin – biochemical, small-molecule microarray, Alexa647 label, 635 nm, artefact control for SMM control protein annotation, primary screen (AID 1127).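 Also: z combines 667 nm emission intensity with signal-to-noise across three replicate slides.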 The note with it: ConA-A647 binding fluorescence, higher = more signal.
The nature of test [9]: compounds binding Alexa647 anti-His antibody – biochemical, small-molecule microarray, 635 nm fluorescence, artefact control for SMM control protein annotation, primary screen (AID 1128).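 Also: score merges feature fluorescence with signal-to-noise for each printed compound spot.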 The note with it: higher = more signal.
Test [10] deals with Human papillomavirus type 1a E7 protein (residues 1-88). As to the kind of experiment: HPV1a E7 small-molecule binders, primary screen, biochemical, small-molecule microarray, residues 1-88, 635 nm (AID 1129). The note with it: small-molecule microarray binding, fluorescence 635 nm; higher = more signal.
In test [11] the target is Focal adhesion kinase 1 (Homo sapiens) (UniProt Q05397). As to the kind of experiment: PTK2 protein binding on printed compound slides – biochemical, small-molecule microarray, 635/667 nm fluorescence, BSA, DTT, primary screen (AID 1130).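 Also: composite of spot emission at 667 nm and signal to noise over triplicate slides.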 Conditions: 635 nm fluorescence, higher = more signal.
For test [12], the system named is Fibrinogen (Alexa647-labelled). As to the kind of experiment: Alexa647-fibrinogen binding to printed small molecules – biochemical, small-molecule microarray, 635/667 nm fluorescence, artefact control for SMM control-protein annotation, profiling panel (AID 1131).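 Also: z-score merges 667 nm fluorescence with per-spot signal-to-noise over triplicate slides.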 Conditions: fibrinogen-A647 binding fluorescence, higher = more signal.
In test [13] the target is Follistatin (Homo sapiens) (UniProt P19883). As to the kind of experiment: FST protein binding to printed compounds – biochemical, small-molecule microarray, 635/667 nm fluorescence, primary screen (AID 1132). Conditions: 635 nm fluorescence, higher = more signal.
Test [14] concerns the target Fibroblast growth factor 2 (Homo sapiens) (UniProt P09038). As to the kind of experiment: basic fibroblast growth factor binding to printed compounds – biochemical, small-molecule microarray, 635/667 nm fluorescence, primary screen (AID 1133). The note with it: FGF2, fluorescence 635/667, higher = more signal.
A short description of test [15]: JC-1 mitochondrial potential readout, lung cancer cells – cell-based, A549, JC-1 fluorescence, basal, 24 h, 100 nL, profiling panel (AID 1138).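 Also: A549 lung adenocarcinoma cells under basal conditions with no added stimulus; test concentration not given here.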 The note with it: higher = more signal.
The test system of a further test is Lefty1. As to the kind of experiment: Lefty1 protein binding to printed compounds – biochemical, small-molecule microarray, 635/667 nm fluorescence, primary screen (AID 1139). Conditions: fluorescence 635/667, higher = more signal.
For test [16], the system named is wheat germ agglutinin (Triticum aestivum), Alexa647-labelled. As to the kind of experiment: Alexa647-WGA lectin binding to printed small molecules – biochemical, small-molecule microarray, 635/667 nm fluorescence, artefact control for SMM control-protein annotation, profiling panel (AID 1140).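 Also: score merges 667 nm feature emission with signal to noise over triplicate slides.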 The note with it: WGA-A647 binding, 635 nm fluorescence, higher = more signal.

For test [17], the target named is Luciferin 4-monooxygenase (Photinus pyralis) (UniProt P08659). As to the kind of experiment: inhibition of purified Photinus pyralis luciferase – biochemical, luminescence, purified enzyme, 2006 set, primary screen (AID 1141).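 Also: cell-free assay with purified firefly luciferase at 100 ng per well in PBS; test concentration not given here.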 Conditions: purified firefly luciferase, SteadyGlo luminescence, 30 min; higher = more signal, called active from +8 up or from −8 down.

Active and inactive are the calls of the source.

Sequence of Albumin (Bos taurus) (P02769 whole entry, looked up): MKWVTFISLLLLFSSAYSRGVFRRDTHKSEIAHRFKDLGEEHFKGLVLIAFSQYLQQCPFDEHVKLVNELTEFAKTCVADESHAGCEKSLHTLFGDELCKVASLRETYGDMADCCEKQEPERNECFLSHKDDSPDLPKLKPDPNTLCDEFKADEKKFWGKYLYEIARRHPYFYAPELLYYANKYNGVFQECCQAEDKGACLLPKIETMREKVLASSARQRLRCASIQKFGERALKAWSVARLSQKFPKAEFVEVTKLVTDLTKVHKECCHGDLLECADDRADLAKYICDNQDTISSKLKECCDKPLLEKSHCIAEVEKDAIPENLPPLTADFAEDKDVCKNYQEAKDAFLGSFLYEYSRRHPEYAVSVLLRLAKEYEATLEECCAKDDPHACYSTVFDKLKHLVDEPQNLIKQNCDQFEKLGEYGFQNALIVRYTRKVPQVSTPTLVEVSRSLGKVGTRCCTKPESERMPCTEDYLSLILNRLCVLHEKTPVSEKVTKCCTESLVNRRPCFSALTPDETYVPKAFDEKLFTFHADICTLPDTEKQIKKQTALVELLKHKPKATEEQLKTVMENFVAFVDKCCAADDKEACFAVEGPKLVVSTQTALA
Sequence of Focal adhesion kinase 1 (Homo sapiens) (Q05397 whole entry, looked up): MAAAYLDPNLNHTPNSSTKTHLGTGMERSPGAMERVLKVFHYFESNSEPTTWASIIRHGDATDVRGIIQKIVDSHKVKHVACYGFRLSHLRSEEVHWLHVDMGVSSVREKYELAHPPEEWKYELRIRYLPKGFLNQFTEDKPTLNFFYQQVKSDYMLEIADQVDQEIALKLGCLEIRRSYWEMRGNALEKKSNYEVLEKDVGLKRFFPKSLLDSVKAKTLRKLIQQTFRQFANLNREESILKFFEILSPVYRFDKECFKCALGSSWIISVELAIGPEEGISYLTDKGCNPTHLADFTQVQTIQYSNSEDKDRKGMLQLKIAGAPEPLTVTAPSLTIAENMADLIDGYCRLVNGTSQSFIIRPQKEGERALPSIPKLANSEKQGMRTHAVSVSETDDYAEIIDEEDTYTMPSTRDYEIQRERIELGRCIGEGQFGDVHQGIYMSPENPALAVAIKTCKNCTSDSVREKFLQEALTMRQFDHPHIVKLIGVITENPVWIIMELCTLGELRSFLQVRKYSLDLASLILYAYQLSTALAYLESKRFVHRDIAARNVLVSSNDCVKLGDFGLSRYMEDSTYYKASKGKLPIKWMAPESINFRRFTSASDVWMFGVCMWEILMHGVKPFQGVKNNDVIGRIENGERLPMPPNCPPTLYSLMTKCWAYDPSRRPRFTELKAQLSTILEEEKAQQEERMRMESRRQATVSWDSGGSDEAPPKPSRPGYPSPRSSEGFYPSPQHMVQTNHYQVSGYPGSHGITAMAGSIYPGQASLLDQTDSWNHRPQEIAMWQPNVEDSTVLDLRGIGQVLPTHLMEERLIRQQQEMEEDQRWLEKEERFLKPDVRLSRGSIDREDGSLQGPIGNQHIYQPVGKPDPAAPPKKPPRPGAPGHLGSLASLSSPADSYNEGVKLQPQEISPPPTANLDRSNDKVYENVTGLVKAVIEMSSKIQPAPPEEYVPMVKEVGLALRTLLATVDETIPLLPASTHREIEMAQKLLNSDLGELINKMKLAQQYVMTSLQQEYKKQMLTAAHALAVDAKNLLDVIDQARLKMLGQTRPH
Sequence of Concanavalin-A (Canavalia ensiformis) (P02866 whole entry, looked up): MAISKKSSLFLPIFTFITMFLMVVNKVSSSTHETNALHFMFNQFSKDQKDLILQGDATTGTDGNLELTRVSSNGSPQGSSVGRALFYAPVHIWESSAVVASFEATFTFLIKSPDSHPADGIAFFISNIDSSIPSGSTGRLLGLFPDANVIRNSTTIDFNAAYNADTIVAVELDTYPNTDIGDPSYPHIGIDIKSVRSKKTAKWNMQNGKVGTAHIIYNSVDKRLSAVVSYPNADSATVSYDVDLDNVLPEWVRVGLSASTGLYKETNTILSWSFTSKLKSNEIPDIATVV
Sequence of Luciferin 4-monooxygenase (Photinus pyralis) (P08659 whole entry, looked up): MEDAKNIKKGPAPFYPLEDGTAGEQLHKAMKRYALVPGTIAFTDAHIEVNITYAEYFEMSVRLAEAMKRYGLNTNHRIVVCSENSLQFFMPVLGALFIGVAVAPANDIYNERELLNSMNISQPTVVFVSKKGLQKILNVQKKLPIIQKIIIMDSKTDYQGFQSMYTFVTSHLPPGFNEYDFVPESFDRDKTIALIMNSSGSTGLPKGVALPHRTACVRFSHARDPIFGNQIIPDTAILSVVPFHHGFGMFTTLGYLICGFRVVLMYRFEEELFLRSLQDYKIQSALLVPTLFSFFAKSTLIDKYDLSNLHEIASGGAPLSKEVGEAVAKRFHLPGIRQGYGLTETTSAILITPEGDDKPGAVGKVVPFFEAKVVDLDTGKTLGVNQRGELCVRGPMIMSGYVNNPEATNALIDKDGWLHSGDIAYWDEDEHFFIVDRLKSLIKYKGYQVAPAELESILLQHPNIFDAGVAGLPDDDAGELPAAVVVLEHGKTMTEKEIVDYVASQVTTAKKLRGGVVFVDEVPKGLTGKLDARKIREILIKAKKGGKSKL
Sequence of Follistatin (Homo sapiens) (P19883 whole entry, looked up): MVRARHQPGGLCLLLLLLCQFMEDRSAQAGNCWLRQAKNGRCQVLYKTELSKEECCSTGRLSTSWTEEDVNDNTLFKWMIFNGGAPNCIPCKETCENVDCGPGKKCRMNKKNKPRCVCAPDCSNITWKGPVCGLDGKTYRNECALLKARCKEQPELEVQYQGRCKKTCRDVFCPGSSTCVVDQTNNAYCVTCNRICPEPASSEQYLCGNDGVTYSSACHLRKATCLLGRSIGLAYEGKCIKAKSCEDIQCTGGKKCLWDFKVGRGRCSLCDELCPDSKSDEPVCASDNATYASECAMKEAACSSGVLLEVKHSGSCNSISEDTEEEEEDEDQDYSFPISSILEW
Sequence of Fibroblast growth factor 2 (Homo sapiens) (P09038 whole entry, looked up): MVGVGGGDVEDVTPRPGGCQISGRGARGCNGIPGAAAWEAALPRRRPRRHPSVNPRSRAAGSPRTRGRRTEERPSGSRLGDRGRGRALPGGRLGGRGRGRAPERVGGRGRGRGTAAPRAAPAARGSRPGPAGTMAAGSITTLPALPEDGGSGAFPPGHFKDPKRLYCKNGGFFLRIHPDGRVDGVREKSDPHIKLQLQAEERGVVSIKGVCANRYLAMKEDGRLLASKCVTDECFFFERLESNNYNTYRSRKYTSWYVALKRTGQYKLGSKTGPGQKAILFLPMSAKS

In the case of `O=C(NCC(F)(F)F)[C@@H]1c2ccccc2C(=O)N(Cc2ccccc2Cl)[C@H]1c1ccc(CO)cc1`, the composite z-score in the test with Albumin (Bos taurus) is -0.288; in test [2], -0.48; in test [3], -0.182; in test [4] it was 0.761; in [5], 0.546; in [6] it was 1.03. Also, the composite z-score in the test with Sam68 (KHDRBS1) is -1.35; in test [7], -0.584; in [8] it was -0.907; in [9], 0.752; in test [10] it was -0.778; in test [11], -0.844. In addition, the composite z-score in [12] is -0.81; in test [13], -0.607; in test [14] it was -0.434; in the test with Lefty1 it was -1.23; in test [16] it was -0.742. In test [1], the composite Z-score was -0.152 (inactive). Also, the z-score in test [15] is 0.97; in test [17], -0.565 (inactive).
As for `[N-]=[N+]=NCc1ccccc1C[C@]1(C(N)=O)N=C(c2ccc(OCCCO)cc2)O[C@H]1c1ccccc1CN=[N+]=[N-]`, the composite z-score with Albumin (Bos taurus) was found to be 1.05; in test [2], 0.0254; in test [3] it was 0.0256; in test [4], 0.667; in test [5] it was 2.16; in test [6], 0.641. Further, the composite z-score is 1.31 in the test with Sam68 (KHDRBS1); -1.12 in test [7]; 0.991 in test [8]; 3.15 in test [9]; 0.974 in test [10]; 1.21 in test [11]. For the same compound, the composite z-score is 0.98 in test [12]; 1.01 in test [13]; 0.19 in [14]; -0.621 in the test with Lefty1; 1.32 in test [16]. In addition, in [1], the composite Z-score is -0.469 (inactive). For the same compound, the values for the z-score in [15] and in [17] were 1.3 and -3.84 (inactive), respectively.
On to `C=C(/C(=C/C[C@@H](OC(=O)c1ccncc1)c1ccc(CO)o1)c1cnc2ccccc2c1)C(C)C`, for which the composite z-score is 0.485 with Albumin (Bos taurus); 0.0225 in test [2]; -0.132 in test [3]; 0.557 in [4]; 0.606 in test [5]; 0.367 in test [6]. Moreover, the composite z-score in the test with Sam68 (KHDRBS1) was determined as 1.3; in test [7] it was 1.21; in test [8] it was 1.17; in test [9], 1.73; in [10] it was 0.969; in [11] it was 0.462. In addition, the composite z-score came out at 0.954 in test [12]; 1.32 in test [13]; 1.07 in test [14]; 0.949 in the test on Lefty1; 1.4 in test [16]. The composite Z-score in test [1] was 0.0431 (inactive). Moreover, the z-score in test [15] is 0.313; in test [17], -4.43 (inactive).
Take `C=CC(=O)O[C@@H](Cc1ccccc1)[C@H]1C2C=CCCC=C2CN1Cc1cccc(Cl)c1` (stereo not given in full): the composite z-score with Albumin (Bos taurus) is -0.421; in [2] it was -0.0057; in test [3] it was -0.112; in test [4], -0.794; in test [5], -0.323; in test [6], -0.454. For the same compound, the composite z-score in the test on Sam68 (KHDRBS1) is -2.7; in [7], -0.605; in [8], -0.965; in test [9] it was -0.0091; in [10] it was -2.16; in test [11], -0.426. Further, the composite z-score in [12] is -0.327; in [13], -0.14; in [14] it was -0.344; in the test on Lefty1, -0.697; in [16] it was -0.346. The composite Z-score in test [1] is 0.565 (inactive). Besides, the z-score in test [15] was 1.77; in [17], -1.52 (inactive).
With `Cc1ccc([C@@H]2CC=C(C(=O)O)[C@H](c3ccccc3)N2S(=O)(=O)c2ccc(C)cc2)cc1`, the composite z-score stood at 1.02 with Albumin (Bos taurus); 0.254 in test [2]; 0.0344 in test [3]; 0.546 in [4]; 2.36 in test [5]; 0.581 in test [6]. Moreover, the composite z-score in the test on Sam68 (KHDRBS1) was 1.31; in test [7], -2.11; in test [8], 1.22; in test [9], 2.65; in [10] it was 1.24; in test [11] it was 0.574. Besides, the composite z-score in test [12] is 0.894; in test [13], -0.358; in test [14], -0.847; in the test on Lefty1, -0.691; in test [16], 1.35. In test [1], the composite Z-score was 1.1 (inactive). Besides, the values for the z-score in test [15] and in test [17] were -1.47 and 1.33 (inactive), respectively.
Consider `O=C1C2C=CC(C(O)C#Cc3ccccc3)N(Nc3ccccc3)C2C(=O)N1c1ccccc1` (stereo not given), for which the composite z-score with Albumin (Bos taurus) is 0.812; in test [2] it was -0.0077; in test [3], -0.0176; in test [4], 0.812; in test [5] it was 1.94; in [6], 0.435. Further, the composite z-score with Sam68 (KHDRBS1) is 0.432; in [7], -0.575; in test [8] it was -0.414; in [9] it was 1.1; in test [10], 0.356; in test [11], 0.0485. In addition, the composite z-score in test [12] is 0.941; in test [13], 0.108; in [14], -0.0859; in the test with Lefty1 it was -0.67; in test [16] it was 1.23. Moreover, the composite Z-score in [1] was 0.634 (inactive). Further, the z-score in [15] was -0.136; in [17], -0.934 (inactive).
